From the supplement of paper PMC8975748
± gives the standard deviation of the averaged measurements.

Key:
[1] = test system: Saccharomyces cerevisiae BY4741 SeMeCo community; experiment: mean cell size (pixel area) (pixels); higher = larger cells; settings: 10 µM; 24 h; SM minimal medium
Procedure, shortened: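 A fluorescent Saccharomyces cerevisiae BY4741 community carrying four plasmids was used, with each plasmid complementing one auxotrophy and bearing a fluorescent marker. An overnight preculture at OD600 = 1.0 was diluted to OD600 = 0.3, and 70 µl went into 384-well plates acoustically predosed with drug (final 10 µM) in SM medium for 24 h. After paraformaldehyde fixation, cells were imaged by automated confocal microscopy and analysed in Harmony, giving the mean cell pixel area per well. Each value is the average of 3 replicates. Same SeMeCo high-content imaging drug screen: Selleck FDA-approved drugs at 10 µM, 24 h in SM medium, 384-well plates, 3 replicates.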

[2] = test system: Saccharomyces cerevisiae BY4741 SeMeCo community; experiment: z-score of prototroph abundance vs DMSO median; higher = larger share of this subpopulation than in DMSO controls; settings: 10 µM; 24 h; SM minimal medium; subpopulation (auxotrophy): Prototroph
Procedure, shortened: (§1)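 Subpopulation abundance was reported as a z-score against the median of vehicle wells. The Saccharomyces cerevisiae BY4741 community, carrying four plasmids that each restored one auxotrophy and encoded a distinct fluorescent protein, was grown 24 h in minimal SM medium in 384-well plates holding library drugs at 10 µM final. Cells were paraformaldehyde-fixed and imaged by automated confocal microscopy, with single-auxotroph fluorescent strains used for thresholds and autofluorescence correction.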

[3] = test system: Saccharomyces cerevisiae BY4741 SeMeCo community; experiment: z-score of subpopulation abundance vs DMSO median, subpopulation auxotrophic for M; higher = larger share of this subpopulation than in DMSO controls; settings: 10 µM; 24 h; SM minimal medium; subpopulation (auxotrophy): M
Procedure, shortened: as §1

[4] = test system: Saccharomyces cerevisiae BY4741 SeMeCo community; experiment: z-score of subpopulation abundance vs DMSO median, subpopulation auxotrophic for L; higher = larger share of this subpopulation than in DMSO controls; settings: 10 µM; 24 h; SM minimal medium; subpopulation (auxotrophy): L
Procedure, shortened: as §1

[5] = test system: Saccharomyces cerevisiae BY4741 SeMeCo community; experiment: z-score of subpopulation abundance vs DMSO median, subpopulation auxotrophic for U; higher = larger share of this subpopulation than in DMSO controls; settings: 10 µM; 24 h; SM minimal medium; subpopulation (auxotrophy): U
Procedure, shortened: as §1

[6] = test system: Saccharomyces cerevisiae BY4741 SeMeCo community; experiment: z-score of subpopulation abundance vs DMSO median, subpopulation auxotrophic for H; higher = larger share of this subpopulation than in DMSO controls; settings: 10 µM; 24 h; SM minimal medium; subpopulation (auxotrophy): H
Procedure, shortened: as §1

[7] = test system: Saccharomyces cerevisiae BY4741 SeMeCo community; experiment: z-score of subpopulation abundance vs DMSO median, subpopulation auxotrophic for LU; higher = larger share of this subpopulation than in DMSO controls; settings: 10 µM; 24 h; SM minimal medium; subpopulation (auxotrophy): LU
Procedure, shortened: as §1

[8] = test system: Saccharomyces cerevisiae BY4741 SeMeCo community; experiment: z-score of subpopulation abundance vs DMSO median, subpopulation auxotrophic for LM; higher = larger share of this subpopulation than in DMSO controls; settings: 10 µM; 24 h; SM minimal medium; subpopulation (auxotrophy): LM
Procedure, shortened: as §1

[9] = test system: Saccharomyces cerevisiae BY4741 SeMeCo community; experiment: z-score of subpopulation abundance vs DMSO median, subpopulation auxotrophic for HM; higher = larger share of this subpopulation than in DMSO controls; settings: 10 µM; 24 h; SM minimal medium; subpopulation (auxotrophy): HM
Procedure, shortened: as §1

[10] = test system: Saccharomyces cerevisiae BY4741 SeMeCo community; experiment: z-score of subpopulation abundance vs DMSO median, subpopulation auxotrophic for HU; higher = larger share of this subpopulation than in DMSO controls; settings: 10 µM; 24 h; SM minimal medium; subpopulation (auxotrophy): HU
Procedure, shortened: as §1

[11] = test system: Saccharomyces cerevisiae BY4741 SeMeCo community; experiment: z-score of subpopulation abundance vs DMSO median, subpopulation auxotrophic for UM; higher = larger share of this subpopulation than in DMSO controls; settings: 10 µM; 24 h; SM minimal medium; subpopulation (auxotrophy): UM
Procedure, shortened: as §1

[12] = test system: Saccharomyces cerevisiae BY4741 SeMeCo community; experiment: z-score of subpopulation abundance vs DMSO median, subpopulation auxotrophic for HL; higher = larger share of this subpopulation than in DMSO controls; settings: 10 µM; 24 h; SM minimal medium; subpopulation (auxotrophy): HL
Procedure, shortened: as §1

[13] = test system: Saccharomyces cerevisiae BY4741 SeMeCo community; experiment: z-score of subpopulation abundance vs DMSO median, subpopulation auxotrophic for HLU; higher = larger share of this subpopulation than in DMSO controls; settings: 10 µM; 24 h; SM minimal medium; subpopulation (auxotrophy): HLU
Procedure, shortened: as §1

[14] = test system: Saccharomyces cerevisiae BY4741 SeMeCo community; experiment: z-score of subpopulation abundance vs DMSO median, subpopulation auxotrophic for HLM; higher = larger share of this subpopulation than in DMSO controls; settings: 10 µM; 24 h; SM minimal medium; subpopulation (auxotrophy): HLM
Procedure, shortened: as §1

[15] = test system: Saccharomyces cerevisiae BY4741 SeMeCo community; experiment: z-score of subpopulation abundance vs DMSO median, subpopulation auxotrophic for HUM; higher = larger share of this subpopulation than in DMSO controls; settings: 10 µM; 24 h; SM minimal medium; subpopulation (auxotrophy): HUM
Procedure, shortened: as §1

[16] = test system: Saccharomyces cerevisiae BY4741 SeMeCo community; experiment: z-score of subpopulation abundance vs DMSO median, subpopulation auxotrophic for LUM; higher = larger share of this subpopulation than in DMSO controls; settings: 10 µM; 24 h; SM minimal medium; subpopulation (auxotrophy): LUM
Procedure, shortened: as §1

[17] = test system: Saccharomyces cerevisiae BY4741 SeMeCo community; experiment: z-score of subpopulation abundance vs DMSO median, subpopulation auxotrophic for HLUM; higher = larger share of this subpopulation than in DMSO controls; settings: 10 µM; 24 h; SM minimal medium; subpopulation (auxotrophy): HLUM
Procedure, shortened: as §1

SMILES | mean cell size [1] | z-score of prototroph abundance [2] | z-score of subpopulation abundance [3] | z-score of subpopulation abundance [4] | z-score of subpopulation abundance [5] | z-score of subpopulation abundance [6] | z-score of subpopulation abundance [7] | z-score of subpopulation abundance [8] | z-score of subpopulation abundance [9] | z-score of subpopulation abundance [10] | z-score of subpopulation abundance [11] | z-score of subpopulation abundance [12] | z-score of subpopulation abundance [13] | z-score of subpopulation abundance [14] | z-score of subpopulation abundance [15] | z-score of subpopulation abundance [16] | z-score of subpopulation abundance [17]
C/C=C\c1ccc(O)c(OC)c1 [Isoeugenol] | 12.02 ± 0.031 | -0.36 | 0.59 | 0.4 | 0.4 | -0.8 | -0.07 | 0.87 | 0.2 | -0.46 | 1.01 | -0.5 | 0.2 | -0.07 | 0.5 | 0.33 | 0.03
CN1CCN(C2=Nc3cc(Cl)ccc3Nc3ccccc32)CC1 [Clozapine] | 12.4 ± 0.21 | 0.32 | -0.47 | -0.41 | 0.17 | -0.49 | -1.03 | -0.26 | -0.07 | -0.45 | 0.28 | 0.94 | -0.01 | -0.52 | 0.23 | 0.32 | -0.29
COc1ccccc1OCC(O)CN1CCN(CC(=O)Nc2c(C)cccc2C)CC1 (stereo not given) [Ranolazine] | 12.5 ± 0.23 | -0.25 | 0.23 | 0.18 | -0.29 | – | -0.55 | 0.68 | 0.37 | -0.09 | 0.37 | -0.42 | -0.21 | 0.19 | 0.18 | 0.49 | 0.5
CC[C@H](C)C(=O)O[C@H]1C[C@H](O)C=C2C=C[C@H](C)[C@H](CC[C@@H](O)C[C@@H](O)CC(=O)O)[C@H]21 [Pravastatin sodium] | 12.3 ± 0.26 | -0.86 | 0.01 | 2.2 | -0.09 | 0.31 | 1.81 | 1.93 | 0.12 | 0.26 | 0.47 | 0.84 | -0.65 | 0.62 | -0.32 | 0.57 | 2.71
Cc1ccc(Sc2ccccc2N2CCNCC2)c(C)c1 [Vortioxetine] | 12.18 ± 0.097 | 0.02 | 0.08 | -0.09 | -0.12 | -0.14 | -0.19 | -0.16 | -0.01 | 0.9 | 0.26 | 0.77 | 0.51 | 0.2 | 0.6 | -0.16 | -0.06
O=c1[nH]cc(F)c(=O)[nH]1 [Fluorouracil (5-Fluoracil, 5-FU)] | 13.9 ± 0.2 | -10.5 | -2.62 | -0.27 | 0.26 | 13.4 | 0.59 | 0.7 | 18.4 | 8.79 | 2.82 | 6.71 | 10.4 | 22.3 | 12.3 | 3.63 | 22.5
CC1=C(C(=O)O)N2C(=O)[C@@H](NC(=O)[C@H](N)c3ccccc3)[C@H]2SC1 [Cephalexin] | 12 ± 0.24 | -0.14 | 1.37 | 0.02 | -1.02 | – | -0.21 | 0.35 | 1.28 | -0.74 | -0.17 | – | -0.6 | -0.53 | 0.41 | -0.42 | -0.42
C[C@@H]1CN(c2c(F)c(N)c3c(=O)c(C(=O)O)cn(C4CC4)c3c2F)C[C@H](C)N1 [Sparfloxacin] | 12.38 ± 0.094 | 0.52 | -0.53 | 0.07 | -0.2 | -0.34 | -0.36 | 0.37 | -0.01 | -0.11 | -0.25 | -0.29 | -0.1 | -0.79 | -0.04 | -0.41 | -0.92
COC(=O)C1=C(C)NC(C)=C(C(=O)OC)C1c1ccccc1[N+](=O)[O-] [Nifedipine] | 12.5 ± 0.2 | -0.35 | 0.13 | 0.52 | 0.12 | 0.64 | 0.14 | 0.48 | -0.14 | -0.68 | 0.26 | -0.95 | 1.29 | 0.5 | -0.1 | 0.34 | 1.1
CC(N)C12CC3CC(CC(C3)C1)C2 (stereo not given) [Rimantadine] | 12.5 ± 0.14 | -1.12 | 0.39 | 0.04 | 0.97 | 0.34 | 0.71 | 0.09 | 0.19 | 1.15 | 1.1 | -0.19 | 0.68 | 0.47 | 0.67 | 0.08 | -0.32
O=C(O)c1cc(/N=N/c2ccc(O)c(C(=O)O)c2)ccc1O [Olsalazine Sodium] | 12.63 ± 0.099 | 1.33 | -0.62 | -0.47 | -0.08 | -0.62 | -0.37 | -0.58 | -1.16 | -0.74 | -1.01 | -0.76 | -1.31 | -1.25 | -0.73 | -0.7 | -0.84
CN(C)CCc1c[nH]c2ccc(C[C@H]3COC(=O)N3)cc12 [Zolmitriptan] | 12.5 ± 0.18 | 0.27 | -0.23 | 0.2 | -0.08 | – | -0.9 | -0.12 | -1.06 | -1.01 | -0.65 | – | 0.09 | -0.12 | -0.45 | -0.64 | 0.15
CC(C)COc1ccc(CNC(=O)N(Cc2ccc(F)cc2)C2CCN(C)CC2)cc1 [Pimavanserin] | 12.4 ± 0.25 | -0.05 | 1.1 | -1.18 | 0.22 | – | 0.32 | -0.48 | -0.22 | 1.4 | -0.58 | 0.41 | -0.54 | 0.27 | -0.82 | -0.56 | -0.3
